# From PubChem BioAssay (Tox21)
# Results filed as inconclusive are left out. A call without a number means that no potency is given here. Calls of active or inactive are those of the source. Calls follow the shape of the dose curve; as a rule, active = well fitted activation curve with a large enough effect in the repeat runs; inconclusive = weak or mixed curves, or effect the other way; inactive = no such curve, though single readings can be large or run the other way.
# Experiment: qHTS assay to identify small molecule agonists of the retinoic acid receptor (RAR) signaling pathway (AID 1159553)
# Conditions: C3RL4 RARE luciferase reporter, agonist, 6 h; activation: at 73.3 µM (top of the series)
# Source text: National Center for Advancing Translational Sciences [NCATS] NIH Chemical Genomics Center [NCGC] U.S. Environmental Protection Agency [EPA] National Institutes of Environmental Health Sciences [NIEHS] National Toxicology Program [NTP] Assay overview: All-trans Retinoic acid (atRA) is the potent natural metabolite of retinol and plays an important role in normal embryonic development and maintenance of cellular phenotype in adult animals. atRA is the activating ligand for the retinoic acid receptors (RARs) which form heterodimers with retinoid X receptors (RXRs) on the retinoic acid response element (RARE). Through activation of the RAR/RXRs nuclear receptors, atRA regulates the transcription of a large number of protein-coding genes and regulatory RNAs. Intracellular levels of atRA are controlled by the retinol signaling pathway (RSP) that regulates the biosynthesis and catabolism of atRA to maintain physiological levels. Chemicals that interfere with the RSP can cause abnormal intracellular levels of atRA and therefore are potential developmental toxicants. To assess compounds for the potential adverse effect on embryonic development through interfering with retinol signaling, a cell-based RARE luciferase reporter gene assay was used. C3RL4 cell line (OARSA/CFSAN/FDA, Laurel, MD) was used to screen Tox21 10K compound library for identifying activators of the RSP.
# Assay Protocol Summary: C3RL4 cells were seeded at 1,000/well in 5 uL of assay medium into white solid 1,536-well tissue culture plates (Greiner Bio-One North America Inc. Monroe, NC) using a Multidrop Combi (Thermo Scientific, Waltham, MA) dispenser. After incubation at 37 C and 5% CO2 for an overnight, 23 nL of compounds dissolved in DMSO, positive control or DMSO only were transferred by a Pintool station (Kalypsys, San Diego, CA). After 6 hr incubation at 37 C and 5% CO2, 5 uL of Amplite Luciferase reagent (AAT Bioquest Inc. Sunnyvale, CA) was added to each assay plate using a Flying Reagent Dispenser (FRD) (Aurora Discovery, San Diego, CA). Luminescence was quantified on a ViewLux plate reader (PerkinElmer, Waltham, MA) after 30 min incubation at room temperature.
# Potency is read from the fitted curve at half-maximal effect.
row,Structure (SMILES),Potency
1,CCCCCCCC/C=C\CCCCCCCCO,inactive
2,C=C1C[C@@]23CC[C@H]4[C@@](C)(CCC[C@@]4(C)C(=O)O[C@@H]4O[C@H](CO)[C@@H](O)[C@H](O)[C@H]4O)[C@@H]2CC[C@]1(O[C@@H]1O[C@H](CO)[C@@H](O)[C@H](O[C@@H]2O[C@H](CO)[C@@H](O)[C@H](O)[C@H]2O)[C@H]1O[C@@H]1O[C@H](CO)[C@@H](O)[C@H](O)[C@H]1O)C3,inactive
3,CC(C)Nc1cccnc1N1CCN(C(=O)c2cc3cc(NS(C)(=O)=O)ccc3[nH]2)CC1,inactive
4,O=c1cc(-c2ccccc2)oc2cc(O)cc(O)c12,0.969 µM (active)
5,O=c1[nH]ncc2ccccc12,inactive
6,O=C(O)C[C@H](NC(=O)OCc1ccccc1)C(=O)O,inactive
7,CCOC(=O)c1ccc(I)cc1,inactive
8,CCCCCC[C@@H](O)C/C=C\CCCCCCCC(=O)OCC(O)CO (stereo not given in full),inactive
9,CCCCN1CCCC1C(=O)Nc1c(C)cc(C)cc1C (stereo not given),inactive
10,O=C1NCCN1CCO,inactive
11,CCCCOc1ccc(OCCCN2CCOCC2)cc1,21.1 µM (active)
12,CS(=O)(=O)c1ccc(-c2cn3ccccc3n2)cc1,1.68 µM (active)
13,CCCCC(CC)CN (stereo not given),inactive
14,C/C=C\C/C=C/CCCCCCCCOC(C)=O,inactive
15,CC(C)c1nc(CN(C)C(=O)N[C@H](C(=O)N[C@@H](Cc2ccccc2)C[C@H](O)[C@H](Cc2ccccc2)NC(=O)OCc2cncs2)C(C)C)cs1,inactive
16,O=C(O)c1cccc(-c2noc(-c3ccccc3F)n2)c1,0.003 µM (active)
17,N#[N+]c1ccc2c(S(=O)(=O)[O-])cccc2c1O,inactive
18,N#CCc1ccc(Cl)cc1Cl,inactive
19,O=C1c2ccccc2C(=O)C1c1ccc(Br)cc1,inactive
20,CN1CCCC(n2nc(Cc3ccc(Cl)cc3)c3ccccc3c2=O)CC1 (stereo not given),inactive

row,Structure (SMILES),Potency
1,CC(CC1c2ccccc2CCc2ccccc21)CN(C)C (stereo not given),inactive
2,Clc1cc(Cl)nc(Cl)n1,inactive
3,Cc1ccc(OC(=O)c2ccccc2O)cc1,6.86 µM (active)
4,CC(O)c1ccccc1 (stereo not given),inactive
5,COc1ccccc1Oc1c(NS(=O)(=O)c2ccc(C(C)(C)C)cc2)nc(-c2ncccn2)nc1OCCO,inactive
6,CN1C(=O)N(c2ccccc2Br)Cc2cnc(Nc3ccc4c(c3)OCC(CO)O4)nc21 (stereo not given),inactive
7,CC1CC(OC(=O)C(O)c2ccccc2)CC(C)(C)N1C (stereo not given),inactive
8,CC(C)(O)c1ccc(CNC(=O)c2cccnc2Oc2ccc3nonc3c2)cc1,inactive
9,Cc1ccc(CO)cc1,inactive
10,O=C1Cc2ccccc2N1c1c(Cl)cccc1Cl,inactive
11,O=C1CCCCCCCCCCOCCCCO1,inactive
12,CC(CN(C)C)C(C)(O)Cc1ccc(Cl)cc1 (stereo not given),inactive
13,NNC(=O)CP(=O)(c1ccccc1)c1ccccc1,inactive
14,NCCNCCO,inactive
15,COc1cc(N)c(Cl)cc1C(=O)NC1CCN(CCCOc2ccc(F)cc2)CC1OC (stereo not given),inactive
16,CCN(CC)CCNC(=O)COc1ccc(OC)cc1,inactive
17,COC(=O)CS,inactive
18,CO[C@]1(NC(=O)CSC(F)F)C(=O)N2C(C(=O)O)=C(CSc3nnnn3CCO)CO[C@H]21,inactive
19,CC(C)=CCC1C(=O)N(c2ccccc2)N(c2ccccc2)C1=O,inactive
20,CCc1ccccc1,inactive
